Compounds with a hit are over-represented: about 3.5% of the library has one in this group of screens.
GPR151 ag: activators of human GPR151, primary screen, cell-based, PathHunter beta-arrestin, luminescence; activation, % at 11.2 µM; PathHunter beta-arrestin GPR151 cells; 650,000 tested, 1% active; G-protein coupled receptor 151 (Homo sapiens), Q8TDV0; in the data active means activation above about 4.9%
Target sequence (Q8TDV0 whole entry, looked up): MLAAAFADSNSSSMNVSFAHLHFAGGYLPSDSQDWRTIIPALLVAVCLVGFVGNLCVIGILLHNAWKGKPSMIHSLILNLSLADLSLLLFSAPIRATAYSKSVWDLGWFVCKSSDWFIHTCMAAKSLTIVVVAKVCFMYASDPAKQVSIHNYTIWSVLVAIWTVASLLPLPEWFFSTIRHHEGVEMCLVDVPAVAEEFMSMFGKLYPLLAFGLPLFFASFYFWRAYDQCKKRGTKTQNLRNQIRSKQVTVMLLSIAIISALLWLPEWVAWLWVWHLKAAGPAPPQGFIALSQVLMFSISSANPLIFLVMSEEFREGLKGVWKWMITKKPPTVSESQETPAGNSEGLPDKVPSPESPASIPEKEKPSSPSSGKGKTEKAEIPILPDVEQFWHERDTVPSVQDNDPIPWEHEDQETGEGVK
TEAD-YAP block: TEAD-YAP interaction inhibition, primary screen, TEAD-YAP interaction inhibitor project, luminescence, HEK-TIYL cells | inhibition, % at 9.12 µM | TEAD-Gal4/YAP UAS-luciferase luminescence | 640,000 tested, 1.4% active | AID 1259422, 2018; in the data active means inhibition above about 32%
FBW7 activator: FBW7 E3 ligase activators, primary screen, biochemical, AlphaScreen, human; F-box/WD repeat-containing protein 7 (Homo sapiens), Q969H0; AlphaScreen FBW7–phospho-cyclin E peptide binding, activator screen; normalized activity (activation), % at 26.1 µM; 650,000 tested, 0.13% active; in the data active means normalized activity above about 1.9%;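 further: purified mutant Fbw7 with reduced substrate affinity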
MITF inh: MITF inhibitors, primary screen, biochemical, AlphaScreen, human. inhibition, % at 2.6 µM. Microphthalmia-associated transcription factor (Homo sapiens), O75030. 650,000 tested, 0.91% active. AlphaScreen MITF homodimerization, bead proximity signal. AID 1259374, 2018; in the data active means inhibition above about 50%
MITF inh conf: MITF inhibitors, retest of hits, confirmation, biochemical, AlphaScreen, triplicate. shares compounds with MITF inh. AlphaScreen MITF homodimerization, biotin/His-MITF beads. inhibition, % at 2.6 µM. 4,700 tested, 16% active;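 active means inhibition above a cutoff derived from the DMSO control wells, cut at about 28% in these data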;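 further: inhibitors lower the bead chemiluminescence by keeping MITF from dimerizing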
AlphaScreen DR: AlphaScreen optical interference compounds, dose response, counter-screen, biochemical, HTS; shares compounds with MITF inh; AlphaScreen optical interference counterscreen, cell-free; IC50, µM; 480 tested, 6% active; call rule not given here
AlphaScreen intf2: AlphaScreen optical interference compounds, counter-screen for MITF inhibitor project, biochemical, triplicate. 4,700 tested, 7.6% active. shares compounds with MITF inh. inhibition, % at 2.6 µM. LysRS AlphaScreen counterscreen, signal interference;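 active means inhibition above a cutoff derived from the DMSO control wells, cut at about 30% in these data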
Of the large screens only hits and unclear results are named; the others gave an inactive call (follow-up assays come after a bar, where shown).

O=C(Cc1ccccc1)N1CCN(Cc2ccccn2)CC1	none
COc1cc(CN2CCN(c3ccccc3)CC2)cc(OC)c1O	none
O=c1[nH]c(N2CCNCC2)nc2c1CCCC2	none
CC(=O)c1ccc(OC(=O)N(C)c2ccccc2)cc1	none
Cc1ccc(CN2CCN(C(C)C)CC2)cc1	MITF inh 54 | MITF inh conf inactive | AlphaScreen intf2 inactive
N/C(=N\[N+](=O)[O-])N/N=C\c1ccc(-c2ccc(O)c(C(=O)O)c2)o1	MITF inh 74.6 | MITF inh conf 79.1 | AlphaScreen DR inactive | AlphaScreen intf2 inactive
COc1cccc(N2CCN(Cc3ccc([N+](=O)[O-])cc3)CC2)c1	MITF inh 57 | MITF inh conf inactive | AlphaScreen intf2 inactive
CC1(C)C(C(=O)N2CCC3(CC2)CC3C(=O)NCCCc2ccncc2)C1(C)C (stereo unspecified)	none
O=C(CC(O)C(Cl)(Cl)Cl)Nc1ccccc1 (stereo unspecified)	none
CN1CCN(Cc2c(F)cccc2F)CC1	MITF inh 62 | MITF inh conf inactive | AlphaScreen intf2 inactive
CCOC(=O)C1C2NC(=S)N(c3ccccc3)C1(C)Oc1c(OCC)cccc12 (stereo unspecified)	none
Cc1ccccc1CN1CCN(C(C)C)CC1	MITF inh 78 | MITF inh conf inactive | AlphaScreen intf2 inactive
CN(C)CCN(C)Cc1c[nH]c2ccccc12	MITF inh 63.6 | MITF inh conf inactive | AlphaScreen intf2 inactive
OCCN1CCN(Cc2cccc(Cl)c2)CC1	MITF inh 83.4 | MITF inh conf inactive | AlphaScreen intf2 inactive
COc1ccc2nc(NC(=O)CN3C4CCC3CC(O)(c3nccn3C)C4)sc2c1 (stereo unspecified)	none
CCN1CCN(Cc2cc(F)ccc2F)CC1	MITF inh 62 | MITF inh conf inactive | AlphaScreen intf2 inactive
COc1cccc(CN2CCN(Cc3ccccc3)CC2)c1OC	MITF inh 69 | MITF inh conf inactive | AlphaScreen intf2 inactive
Brc1ccc(CNCCc2c[nH]c3ccccc23)cc1	MITF inh 54.9 | MITF inh conf inactive | AlphaScreen intf2 inactive
CCN1CCN(Cc2ccc(OC)c(C)c2C)CC1	MITF inh 53.4 | MITF inh conf inactive | AlphaScreen intf2 inactive
O=[N+]([O-])c1c(Br)ccc2c1no[n+]2[O-]	MITF inh 90 | MITF inh conf 80 | AlphaScreen DR inactive | AlphaScreen intf2 inactive
COc1ccc(O)c(CN2CCN(C)CC2)c1	none
CN1CCN(Cc2ccc(F)cc2F)CC1	none
COc1cccc(N2CCN(Cc3ccccc3F)CC2)c1	MITF inh 60.1 | MITF inh conf inactive | AlphaScreen intf2 inactive
Cc1nn(CC(=O)N2CCC3(CC2)OCCO3)c(=O)c2cc3sccc3n12	MITF inh 65.5 | MITF inh conf inactive | AlphaScreen intf2 inactive
CC(C)N1CCN(Cc2ccc([N+](=O)[O-])cc2)CC1	MITF inh 67 | MITF inh conf inactive | AlphaScreen intf2 inactive
CCN1CCN(Cc2cc(OC)c(OC)c(OC)c2)CC1	MITF inh 52.2 | MITF inh conf inactive | AlphaScreen intf2 inactive
CN1CCN(Cc2ccc(O)c3ncccc23)CC1	MITF inh 94.1 | MITF inh conf 105.6 | AlphaScreen intf2 100.6
O=C1NC(=O)C(=Cc2ccc(-c3cccc(Cl)c3Cl)o2)C(=O)N1	none
COc1ccc(/C=C(\C)[N+](=O)[O-])cc1OC	none
Cc1cccc(N2CCN(CC(=O)Nc3ccc(Br)cc3C(=O)c3ccccc3Br)CC2C)c1 (stereo unspecified)	none
Cc1cccc(NC(O)C(Cl)(Cl)Cl)n1 (stereo unspecified)	none
CC(=O)c1ccc(N2CCN(Cc3ccccc3F)CC2)cc1	MITF inh 51.4 | MITF inh conf inactive | AlphaScreen intf2 inactive
Clc1ccc(CN2CCN(Cc3ccccc3Cl)CC2)cc1	MITF inh 78 | MITF inh conf inactive | AlphaScreen intf2 inactive
COc1ccc(OCC#CCN2CCNCC2)cc1	MITF inh 59 | MITF inh conf inactive | AlphaScreen intf2 inactive
CCOC(=O)C1C2NC(=S)N(c3ccc(C)cc3)C1(C)Oc1c(OCC)cccc12 (stereo unspecified)	MITF inh 53 | MITF inh conf 41 | AlphaScreen intf2 inactive
CCc1ccc(CN2CCN(C(C)C)CC2)cc1	MITF inh 81 | MITF inh conf 29 | AlphaScreen DR inactive | AlphaScreen intf2 inactive
COc1ccccc1CN1CCN(C(=O)COc2ccccc2)CC1	none
CCOc1ccc(CN2CCN(Cc3cccc(Cl)c3)CC2)cc1	MITF inh 66.8 | MITF inh conf inactive | AlphaScreen intf2 inactive
COc1ccc2c3c([nH]c2c1)C(C)=NCC3	none
CC[N+](CC)(CC)CC(=O)Nc1ccc([N+](=O)[O-])cc1C(=O)c1ccccc1	none
O=C(c1ccoc1)N1CCC2(CC1)OCc1ccccc1O2	none
CC(C)N1CCN(Cc2ccccc2Br)CC1	MITF inh 51 | MITF inh conf inactive | AlphaScreen intf2 inactive
COc1ccc(CN2CCN(Cc3ccc(Cl)cc3)CC2)cc1	MITF inh 82.7 | MITF inh conf inactive | AlphaScreen intf2 inactive
O=C(Cc1ccccc1)N1CCN(Cc2cccc(Cl)c2)CC1	none
COc1cc([N+](=O)[O-])c(Cl)cc1NC(=O)c1ccccc1Cl	none
O=c1[nH]c2ccc(Br)cc2c(=O)n1-c1cccc(Cl)c1	none
COc1ccccc1CN1CCN(Cc2cccc(C)c2)CC1	MITF inh 69 | MITF inh conf inactive | AlphaScreen intf2 inactive
COc1ccc(OC)c(NC(=O)CN2C(=O)CN=C(c3ccccc3)c3ccccc32)c1	none
COc1ccc(C2CC3CCC(C2=O)N3Cc2ccccc2)cc1 (stereo unspecified)	none
COc1cc(OC)c(OC)cc1CN1CCN(C(=O)COc2ccccc2)CC1	MITF inh 53.9 | MITF inh conf inactive | AlphaScreen intf2 inactive
COc1ccc(OCC(=O)N2CCN(Cc3cccc(OC)c3)CC2)cc1	none
CN1CCC2(C1)Oc1ccccc1O2	MITF inh 55 | MITF inh conf inactive | AlphaScreen intf2 inactive
COc1ccc2[nH]cc(CCNC(=O)CF)c2c1	none
CCN1CCN(Cc2ccc(Cl)cc2)CC1	none
CN1CCN(Cc2c(O)ccc3ccccc23)CC1	none
COc1ccc(-c2noc(CC(=O)N3CCN(C)CC3)n2)cc1	none
CCc1ccc(CN2CCN(Cc3ccccc3Cl)CC2)cc1	MITF inh 68 | MITF inh conf inactive | AlphaScreen intf2 inactive
COc1ccccc1N1CCN(Cc2ccccc2C#N)CC1	MITF inh 55 | MITF inh conf inactive | AlphaScreen intf2 inactive
CCOC(=O)C1C2NC(=S)N(CC)C1(C)Oc1ccc(Br)cc12 (stereo unspecified)	MITF inh 53.1 | MITF inh conf 31.2 | AlphaScreen DR inactive | AlphaScreen intf2 inactive
COc1ccccc1N1CCN(Cc2ccccc2C)CC1	none
